Among the data in ChEMBL document CHEMBL4513216, “Probing the Open Global Health Chemical Diversity Library for Multistage-Active Starting Points for Next-Generation Antimalarials” (ACS Infect Dis, 2020) are INHIBITION values, retold here.

Among all 65,000 compounds or so, about 2,100 (3.2%) showed an effect of 50% or more. The median lay at about -52%. What follows is part of a selection rich in strong results, with near analogues and random picks from the rest.

The subject of the experiment is Plasmodium falciparum. The experiment can be described thus: Screen against P. falciparum Asexual Blood Stage (ABS), at 5uM. It counts as functional, Dd2. As to conditions: tested at 5 uM.
`c1coc(-c2[nH]c3ncccc3c2CN2CCCOCC2)c1`: the INHIBITION was found to be -12.7%. The figure for `CCN(CC)CC1CN(Cc2cccc(C#N)c2)Cc2nccn2C1` (stereo unspecified) is -6.06%. For `CC(C)N1CCc2[nH]nc(C(=O)N3CCN(C)CC3)c2C1`, the INHIBITION was 49.2%. The figure for `CCCS(=O)(=O)NCc1nc(C)cc(N2CCCC2)n1` is -76.8%; for `COCCN1CCC2(CC1)CC(NCc1cncn1C)c1ccccc12` (stereo unspecified) it is -18.1%; for `O=C(Cc1ccsc1)N1CCC(c2noc(-c3cccnc3)n2)CC1` it is -53.4%.

Take `O=C(CCNCc1cccc(O)c1)N1CCc2sccc2C1`: the INHIBITION turned out to be 52.1%. Take `CCn1ncnc1CN1CCc2[nH]cnc2C1Cc1ccccc1` (stereo unspecified): the INHIBITION was -61.6%. The figure for `Cc1cccc(CN2CCCC3(CCN(C4CCSCC4)C3)C2=O)c1` (stereo unspecified) is 6.83%; for `O=C(NCC(F)F)c1ccc(S(=O)(=O)NCCc2ccncc2)cc1` it is 16.5%. Regarding `CC(=O)NCc1nn(C)c2c1CN(Cc1ccsc1)C2`, the INHIBITION is recorded as -24.6%.

Take `Cc1nc(COC[C@H]2CCC[C@]23CN(C2CCOC2)CCO3)cs1` (stereo partly specified): the INHIBITION is -51.5%.

Regarding `Cc1ccc(CNCC2Cn3nnc(-c4cnn(C)c4)c3CO2)o1` (stereo unspecified), the INHIBITION is reported as -32.4%. Take `O=S(=O)(c1ccccc1)N1CCC2(CCCN2Cc2cccc(Cl)c2)C1` (stereo unspecified): the INHIBITION was 18.8%. The figure for `Cn1cc(C2CCCN2CCC(=O)N2CCc3sccc3C2)cn1` (stereo unspecified) is -37.7%. The figure for `O=S(=O)(c1ccccc1)N1CCC2(CCCN2CC2CCCC2)C1` (stereo unspecified) is 48%; for `Cc1nn(C)c(N2CCOCC2)c1CNCc1ccc(CO)c(F)c1` it is -77.5%. With `CN(Cc1cnc2ccccc2c1)C(=O)C(c1ccccc1F)N(C)C` (stereo unspecified) the figure was 64.4%. For `Cc1cc(-c2nn3c(C(C)C)nnc3s2)on1`, the INHIBITION is listed as -33%. For `Cc1nn(CC(F)F)c2c1c(C(F)F)cc(=O)n2CC(=O)O`, the INHIBITION is -111.45%.

Take `Cc1cnc(-n2cnnc2)c(-c2cccc3c2CCNC3)c1`: the INHIBITION was -35%. On to `Cc1nn(C)c(N(C)C)c1CNCc1ccc2c(c1)OCO2`, for which the INHIBITION is 35.3%.

As for `Cn1cc(S(=O)(=O)NCCc2ccsc2)cn1`, the INHIBITION is reported as -97%. The figure for `COCCN1CCCC(c2nccnc2-c2cccc(Cl)c2)C1` (stereo unspecified) is 62.9%; for `CC(C)c1ncc2c(n1)CN(CC(=O)Nc1ccncc1)CC2` it is -23.6%; for `Cc1csc2c(N3CCC(NCCCc4ccncc4)CC3)ncnc12` it is 64.6%.

With `CCc1ccc(C2CC(=O)Nc3c2c(=O)[nH]n3C(C)C)cc1` (stereo unspecified), the INHIBITION is reported as -113%.

Regarding `CCc1nc(CN2CCN(C(=O)C3(C#N)CCCC3)CC2)cs1`, the INHIBITION was -79.7%. In the case of `Cc1nn(C)cc1CN(C)C(=O)c1ccncc1`, the INHIBITION amounted to -130%. Regarding `CC(O)CN1CCC(CNCc2cccc(C(=O)N(C)C)c2)CC1` (stereo unspecified), the INHIBITION is on record as -81.9%. On to `COCCC(=O)N1C[C@H]2CN(Cc3cccnc3)C(=O)[C@H]2C1`, for which the INHIBITION was found to be -55.2%. In the case of `Cc1cc(C)n(CC(=O)NC(Cc2ccsc2)c2ccccn2)c(=O)n1` (stereo unspecified), the INHIBITION is given as -151%. The figure for `CC(O)CCN(C)S(=O)(=O)Cc1ccc(Br)cc1` (stereo unspecified) is -23.8%; for `CCN(Cc1ccco1)C(=O)C1=NN(c2ccccc2)C(=O)CN1` it is 60.6%; for `Cc1nc(C)c(CNC(=O)N2CCN(c3ccc(Cl)cn3)CC2)s1` it is -49.6%.

Regarding `CNCC(=O)N1CCCC1c1cncc(Oc2ccc(F)cc2)n1` (stereo unspecified), the INHIBITION was determined as 69.8%. The figure for `CC(C)N1CCC2(C=C(C(=O)N(C)C)c3ccccc32)CC1` is -3.5%; for `CCc1cccc(N2CCC(NC(=O)c3ccncc3)CC2)c1` it is -62.9%; for `COc1ccc(CN2CCC3(CC2)CCN(c2ncccn2)CC3)cc1` it is -85.1%. With `CC(C)N1[C@H](CN2CCCC2)C[C@@H]2CN(Cc3cnn(C)c3)CC[C@@H]21` the figure was -20.1%; with `Cc1ccc(CN(Cc2ccccn2)C2CC(C)(C)NC(C)(C)C2)s1`, 69.8%.

On to `CCn1ccnc1CN1CCCC1Cn1cc(C)cn1` (stereo unspecified), for which the INHIBITION turned out to be 65.6%. The figure for `CCn1cc(CN2CCCC(c3[nH]ncc3-c3ccc(C)cc3)C2)cn1` (stereo unspecified) is 60.9%; for `CCc1cc(N2CCC3(CCCNC3=O)C2)nc(N2CCOCC2)n1` (stereo unspecified) it is -56.1%. Regarding `COCCN1CCN(CCCS(C)(=O)=O)CC1C` (stereo unspecified), the INHIBITION is -42.5%. As for `Cn1nc(C2CCCN(Cc3ccc(F)cc3F)C2)c2nccnc21` (stereo unspecified), the INHIBITION is reported as -79%. Turning to `Cc1c(CN2CC[C@@H](N3CCC(O)CC3)[C@H](O)C2)[nH]c2ccc(F)cc12`, the INHIBITION is reported as -21.9%. On to `O=C(c1ccsc1)N1C[C@@H]2CCN(c3cccnc3)C[C@@H]2C1`, for which the INHIBITION was -7.89%. Regarding `COc1cc(C)ccc1S(=O)(=O)N[C@H]1CN(C(C)=O)C[C@@H]1C1CC1`, the INHIBITION is reported as -120%.

In the case of `Cc1cc(Nc2cnccn2)cc(C2CCCNC2)n1` (stereo unspecified), the INHIBITION is on record as -27.1%.

Consider `Cc1nc(CN2C(=O)C[C@H]3[C@H]2CCN3CC2CCOC2)cs1` (stereo partly specified), for which the INHIBITION was -84.1%. Take `COC(=O)c1ccc(S(=O)(=O)NCc2cccnc2N(C)C)cc1`: the INHIBITION is -8.55%. As to `c1ccc(C2(CNCc3cnc(N4CCOCC4)nc3)CC2)cc1`, the INHIBITION was determined as -22.6%. With `O=C(Nc1ccc2c(c1)C(=O)NC2=O)c1cccs1` the figure was -80.7%; with `Cc1cccc(-c2nccnc2C2CCCN(C)C2)c1` (stereo unspecified), -10.8%. The figure for `CC(Cn1cccn1)NC(=O)NCc1ccc(OC2CCCC2)nc1` (stereo unspecified) is -90.4%; for `CCCc1cncnc1N1CCC(NCc2ccncc2)CC1` it is 66.1%; for `CCn1nc2c(cc1=O)CN(c1ncnc3ccsc13)CC2` it is 17.6%. With `CCc1nnc(Nc2cccc(C3CCN(CC4CC4)CC3)n2)s1` the figure was 3.36%.

On to `Fc1ccc(-n2cccn2)c(CN2CCCCC2CCn2ccnc2)c1` (stereo unspecified), for which the INHIBITION is 7.69%. As to `Cc1ccc(-n2ncc3c2CCCC3N)cc1C` (stereo unspecified), the INHIBITION amounted to 7.06%. Consider `COc1ccc(CNCC2CCN(CCO)CC2)cc1F`, for which the INHIBITION was determined as 58.2%.

For `Cc1nc(C)n(CC2CCCCN2CC(=O)Nc2c(C)n[nH]c2C)n1` (stereo unspecified), the INHIBITION is 54.2%. With `COc1cc(OC)cc(N2CCC(NCc3cc[nH]n3)C2)c1` (stereo unspecified), the INHIBITION was -39.5%. With `COc1ccc(C[C@H]2CN(c3cc(OC)ncn3)CC[C@@H]2OC)cc1` the figure was -0.505%; with `CN(C)c1nc(N)nc(CN2CCCC2c2ccsc2)n1` (stereo unspecified), 26.9%. Consider `CN1CCN(C(CNC(=O)c2ccc(Cl)cc2F)c2cccs2)CC1` (stereo unspecified), for which the INHIBITION was 53.9%. The figure for `CC(=O)NCCCNCc1ccc(Cl)c2cccnc12` is -36.6%. With `COc1ccnc(N2CCC(OCCN3CCCCC3)C2)n1` (stereo unspecified) the figure was 51.2%; with `Cc1ccccc1NC(=O)CCNC(=O)c1ccoc1`, -37.5%. For `Clc1cc(NCc2nccs2)nc2[nH]ccc12`, the INHIBITION is on record as -72%.

Turning to `Cc1sc2c(C3CCNCC3)nc(Nc3cccc(F)c3)n2c1C`, the INHIBITION is -126%. The figure for `Cc1cnc(NC(C)Cc2cccnc2)nc1N(C)C` (stereo unspecified) is 5.71%. Turning to `O=C(Nc1ccc(F)cc1)N1C[C@@H]2CC[C@H]1CN(Cc1cccnc1)C2`, the INHIBITION is on record as -74.3%.

For `c1ccc(C2CCCN(c3ncnc4c3CCNC4)CC2)cc1` (stereo unspecified), the INHIBITION is 61.2%.

Consider `Cc1ccc(-c2nc(CSCCC(=O)NC(N)=O)co2)c(C)c1`, for which the INHIBITION is -115%. With `CCN1CCN(C2CCN(Cc3nnc(C(C)(C)C)o3)CC2)C1=O` the figure was -29.7%. With `CC(C)(C)CN1CCCC(c2nccnc2Nc2cnccn2)C1` (stereo unspecified), the INHIBITION is 22.1%. Take `CC(=O)N1CCC[C@@H](NCc2c[nH]c3ccccc23)[C@@H]1c1ccc(C)s1`: the INHIBITION was 14.4%. With `Cc1ccc(CNC2CCCc3c2cnn3Cc2ccccc2)s1` (stereo unspecified) the figure was 16.3%; with `Cn1cc(NC(=O)N2CCC(OCc3ccccc3)CC2)ccc1=O`, 43.6%; with `CN1[C@H](CN2CCCC2)C[C@@H]2CN(Cc3ccoc3)CC[C@@H]21`, 58.5%. With `Cc1ccccc1CN1CCC(c2nn(CCN)c3nccnc23)C1` (stereo unspecified), the INHIBITION is listed as 60.9%. The figure for `CN(C)c1nccc(N2CCO[C@H]3CN(Cc4nccn4C)C[C@H]32)n1` is -73.7%; for `CCOCc1nc2c(c(N(C)Cc3nonc3C)n1)CCNCC2` it is 47.4%; for `CNC(=O)c1ccc(CNc2ccncc2Cl)cc1` it is -24.6%. Regarding `O=C(c1ccc[nH]1)N1C[C@H](OCc2ccccn2)[C@H]2COC[C@H]21`, the INHIBITION is listed as -89.2%. With `Clc1ccc2nc(N3CCC(NCCCC4CCOC4)CC3)sc2c1` (stereo unspecified) the figure was 66.2%; with `CNC(=O)C1CCN(CC(=O)Nc2cc(C(C)C)no2)CC1`, -141%; with `CN(C)CCN1C(=O)CCC12CCCN(C(=O)CC1CC1)CC2` (stereo unspecified), -26.4%.

Regarding `Cc1ncsc1CN1C[C@H](C(=O)NC2CCCC2)[C@@H]2CCO[C@@H]2C1`, the INHIBITION came to 1.73%. The figure for `COCCn1c(-c2cccc(OC)c2)cnc1NC(=O)NCCC(C)C` is -63.4%; for `CN1N=C(C(=O)N(Cc2ccco2)C2CC2)CCC1=O` it is -127%.

Consider `CN(CCn1cccn1)S(=O)(=O)c1ccc(C#N)cc1`, for which the INHIBITION is recorded as -48.4%.

With `Cc1cc(CN(C)C(=O)C(c2ccccc2F)N(C)C)ccn1` (stereo unspecified), the INHIBITION is -25.2%.

As to `CN(C)CC1(O)CCN(Cc2cnc3c(-c4ccccc4)cnn3c2)C1` (stereo unspecified), the INHIBITION amounted to 65%. Regarding `NCC1CN(c2nc(-c3cccnc3)nc3c2CCNCC3)CCO1` (stereo unspecified), the INHIBITION is given as -84.9%. With `CCCN1C[C@@H]2CC[C@H]1CN(Cc1cccc(-n3cccn3)c1)C2`, the INHIBITION is recorded as 46.5%. The figure for `CN(Cc1cccnc1)[C@@H]1CN(c2ccccn2)[C@@H]2CCCO[C@H]12` is -39.4%; for `O=C1CCCCN1Cc1cccc(OC(F)F)c1` it is -103%; for `CCCc1ncc(C(=O)N2CCOc3ncccc32)s1` it is -13.4%. The figure for `Cc1ccccc1C1(CNCc2cnc(N3CCOCC3)nc2)CC1` is 50.8%. The figure for `Cc1cccc(-c2nccnc2C2CCN(C)CC2)c1C` is 54.2%.

Turning to `Cc1ccccc1C(C(=O)NCCSC(C)C)N(C)C` (stereo unspecified), the INHIBITION was 50.3%. The figure for `O=S(=O)(c1ccccc1)N1CCC2(CCCN2Cc2cccnc2)C1` (stereo unspecified) is -12%; for `CCS(=O)(=O)CCNc1nc(C2CCCC2)nc2c1cnn2C` it is -115%.
